Drawing on PubChem BioAssay, this text covers composite z-score and z-score for four compounds.

Assay [1] deals with Wnt5a (protein binding on small-molecule microarray). In words: Wnt5a binders on small-molecule microarray, primary screen, biophysical, 635/667 nm fluorescence (AID 1142).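 Also: fluorescence read at 667 nm with signal to noise per printed feature.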 The following applies: 635 nm fluorescence, higher = more signal.
Assay [2] is described as follows: cell viability in Huh7 cells, primary screen, cytotoxicity control for HCV replication inhibitor project, CellTiter-Glo luminescence, basal, 48 h (AID 1143).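 Also: Huh7 hepatoma cells carrying a hepatitis C replication reporter with no stimulus; test concentration not given here.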 The following applies: Huh7 HCV replicon, higher = more signal, called active from +8 up or from −8 down. (In ATP-based viability assays light output follows the ATP content of the culture.)
Assay [3] is described as follows: P. aeruginosa biofilm formation inhibitors, primary screen, PAO1 strain, BacTiter-Glo luminescence, LB-PBS (AID 1144). To be noted: 12 h, higher = more signal.
The nature of assay [4]: CREB reporter modulators without forskolin, primary screen, cell-based, PC12, CRE-LacZ reporter, unstimulated (AID 1145). To be noted: no forskolin, luminescence, 4.5 h, higher = more signal, called active from +8 up or from −8 down.
Assay [5] is described as follows: CREB reporter modulators under forskolin, primary screen, cell-based, PC12, CRE-LacZ reporter, forskolin-stimulated (AID 1146).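 Also: PC12 cells with 6xCRE LacZ reporter stimulated by forskolin 10 µM; beta-galactosidase reporter signal reflecting CREB driven transcription.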 The following applies: luminescence, 4.5 h, higher = more signal, called active from +8 up or from −8 down.
Assay [6] concerns the target Streptavidin (Streptomyces avidinii) (UniProt P22629). In words: streptavidin binders on small-molecule microarray, primary screen, artefact control for SMM compound annotation, biophysical, 635/667 nm fluorescence (AID 1147).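 Also: signal reflects streptavidin binding to arrayed compounds as a control protein.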 To be noted: streptavidin binding, higher = more signal.
The nature of assay [7]: small-molecule binders of probe aInhba, primary screen, biochemical, small-molecule microarray, 635/667 nm fluorescence (AID 1148).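 Also: score merges 667nm spot fluorescence with signal-to-noise for antibody binding to printed compounds.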 To be noted: higher = more signal.
Assay [8] deals with Torsin-1A (Homo sapiens) (UniProt O14656). As to the kind of experiment: torsin A binders from cell lysate, primary screen, small-molecule microarray, wild-type, 635/667 nm (AID 1149). The following applies: COS7 hTOR1A-WT lysate, 635 nm fluorescence, higher = more signal.
Chain of Torsin-1A (Homo sapiens) (O14656 whole entry, looked up): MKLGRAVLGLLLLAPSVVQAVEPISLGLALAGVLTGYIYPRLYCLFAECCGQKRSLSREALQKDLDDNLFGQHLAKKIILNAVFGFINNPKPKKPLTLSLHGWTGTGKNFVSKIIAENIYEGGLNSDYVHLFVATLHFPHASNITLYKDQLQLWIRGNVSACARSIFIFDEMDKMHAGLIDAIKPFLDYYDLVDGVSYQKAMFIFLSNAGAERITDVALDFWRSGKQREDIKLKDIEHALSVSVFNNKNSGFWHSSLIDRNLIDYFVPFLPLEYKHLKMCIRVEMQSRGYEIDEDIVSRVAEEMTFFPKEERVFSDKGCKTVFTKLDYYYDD
Assay [9] has the same target. As to the kind of experiment: small-molecule binders of mutant TOR1A in lysate, primary screen, cell lysate, small-molecule microarray, COS7 lysate, 635/667 nm fluorescence (AID 1150).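 Also: score pools 667 nm emission and signal to noise measuring lysate protein binding.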 The following applies: COS7 hTOR1A mutant lysate, 635 nm fluorescence, higher = more signal.
Assay [10] concerns Sonic hedgehog protein (Shh). In words: small-molecule binders of Shh protein, primary screen, biochemical, small-molecule microarray, 635/667 nm fluorescence (AID 1151).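 Also: Shh protein binding to compounds spotted on small-molecule microarray slides; score combines spot fluorescence intensity with signal-to-noise across triplicate slides.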 To be noted: small-molecule microarray binding, 635 nm fluorescence; higher = more signal.
Assay [11] is described as follows: E. coli DRC41 culture turbidity changes, primary screen, E. coli filamentation inducer project, strain DRC41, OD650, 48 h (AID 1152).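 Also: E. coli MC1000 strain DRC41 lacking acrAB efflux pump and sulA.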 The following applies: E. coli DRC41 (acrAB sulA), higher = more signal, called active from +8 up or from −8 down.
The nature of assay [12]: small-molecule binders of probe aLefty1, primary screen, biochemical, small-molecule microarray, 635/667 nm fluorescence (AID 1153).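 Also: score merges spot fluorescence with signal-to-noise ratio from the scanned slide images.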 To be noted: higher = more signal.
The nature of assay [13]: PSAC antagonists in infected red cells, primary screen, cell-based, P. falciparum Indochina, OD700, 1 h (AID 1154). The following applies: P. falciparum Indochina infected RBC osmotic lysis, higher = more signal, called active from +8 up or from −8 down.
Assay [14] can be described thus: PSAC antagonists in infected red cells, primary screen, cell-based, P. falciparum Indochina, OD700, 2 h (AID 1155).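 Also: lysis reports solute entry through the parasite surface anion channel PSAC; channel blockers reduce lysis of infected cells.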 The following applies: P. falciparum Indochina infected erythrocytes, osmotic lysis OD700; higher = more signal, called active from +8 up or from −8 down.
The nature of assay [15]: osmotic lysis modulators in infected erythrocytes, primary screen, PSAC antagonist project, cell-based, P. falciparum Indochina, OD700, 3 h (AID 1156). To be noted: higher = more signal, called active from +8 up or from −8 down.
Assay [16] can be described thus: PSAC antagonists in infected red cells, primary screen, cell-based, P. falciparum Indochina, OD700, 18 h (AID 1157). To be noted: P. falciparum Indochina infected erythrocytes, osmotic lysis OD700, 18 h; higher = more signal, called active from +8 up or from −8 down.
The nature of assay [17]: modulators of S6 phosphorylation in cells, primary screen, cell-based, A549, cytoblot, luminescence, serum-stimulated (AID 1158).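 Also: serum-stimulated A549 lung adenocarcinoma cells; signal is phosphorylated S6 detected by cytoblot immunostaining with HRP secondary.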 The following applies: A549 phospho-S6 cytoblot, 5 h, higher = more signal.
Assay [18] addresses NADPH oxidase 2 (Homo sapiens) (UniProt P04839). In words: NOX2-dependent H2O2 signal modulators, primary screen, NOX inhibitor project, cell-based, HEK293-NOX2, PMA-stimulated, Amplex Red fluorescence (AID 1159). Also: test concentration not given here. The following applies: 45 min, higher = more signal, called active from +8 up or from −8 down.
The target of assay [19] is NADPH oxidase 4 (Homo sapiens) (UniProt Q9NPH5). In words: NOX4-dependent H2O2 signal modulators, primary screen, NOX inhibitor project, cell-based, HEK293-NOX4, tetracycline-induced, Amplex Red fluorescence (AID 1160). To be noted: 45 min, higher = more signal, called active from +8 up or from −8 down.
Chain of NADPH oxidase 4 (Homo sapiens) (Q9NPH5 whole entry, looked up): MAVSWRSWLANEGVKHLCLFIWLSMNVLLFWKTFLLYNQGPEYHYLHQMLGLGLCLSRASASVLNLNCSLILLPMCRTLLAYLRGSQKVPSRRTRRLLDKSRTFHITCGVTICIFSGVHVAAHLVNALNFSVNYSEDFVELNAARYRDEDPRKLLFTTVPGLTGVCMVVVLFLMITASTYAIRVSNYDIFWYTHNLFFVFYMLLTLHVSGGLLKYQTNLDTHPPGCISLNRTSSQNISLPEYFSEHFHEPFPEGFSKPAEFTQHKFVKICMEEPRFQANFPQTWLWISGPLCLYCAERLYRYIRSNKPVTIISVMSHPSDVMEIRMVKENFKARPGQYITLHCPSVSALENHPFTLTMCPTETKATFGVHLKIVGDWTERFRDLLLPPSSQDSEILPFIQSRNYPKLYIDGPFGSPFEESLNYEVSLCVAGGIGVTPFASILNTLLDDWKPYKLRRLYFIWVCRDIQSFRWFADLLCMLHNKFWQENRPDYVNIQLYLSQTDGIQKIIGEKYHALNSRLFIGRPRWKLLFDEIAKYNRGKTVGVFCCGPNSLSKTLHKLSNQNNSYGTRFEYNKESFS
In assay [20] the target is NADPH oxidase 5 (Homo sapiens) (UniProt Q96PH1). As to the kind of experiment: NOX5-dependent H2O2 signal modulators, primary screen, NOX inhibitor project, cell-based, HEK293-NOX5, Amplex Red fluorescence (AID 1161). The following applies: HEK293-NOX5, ionomycin, 45 min, higher = more signal.
Chain of NADPH oxidase 5 (Homo sapiens) (Q96PH1 whole entry, looked up): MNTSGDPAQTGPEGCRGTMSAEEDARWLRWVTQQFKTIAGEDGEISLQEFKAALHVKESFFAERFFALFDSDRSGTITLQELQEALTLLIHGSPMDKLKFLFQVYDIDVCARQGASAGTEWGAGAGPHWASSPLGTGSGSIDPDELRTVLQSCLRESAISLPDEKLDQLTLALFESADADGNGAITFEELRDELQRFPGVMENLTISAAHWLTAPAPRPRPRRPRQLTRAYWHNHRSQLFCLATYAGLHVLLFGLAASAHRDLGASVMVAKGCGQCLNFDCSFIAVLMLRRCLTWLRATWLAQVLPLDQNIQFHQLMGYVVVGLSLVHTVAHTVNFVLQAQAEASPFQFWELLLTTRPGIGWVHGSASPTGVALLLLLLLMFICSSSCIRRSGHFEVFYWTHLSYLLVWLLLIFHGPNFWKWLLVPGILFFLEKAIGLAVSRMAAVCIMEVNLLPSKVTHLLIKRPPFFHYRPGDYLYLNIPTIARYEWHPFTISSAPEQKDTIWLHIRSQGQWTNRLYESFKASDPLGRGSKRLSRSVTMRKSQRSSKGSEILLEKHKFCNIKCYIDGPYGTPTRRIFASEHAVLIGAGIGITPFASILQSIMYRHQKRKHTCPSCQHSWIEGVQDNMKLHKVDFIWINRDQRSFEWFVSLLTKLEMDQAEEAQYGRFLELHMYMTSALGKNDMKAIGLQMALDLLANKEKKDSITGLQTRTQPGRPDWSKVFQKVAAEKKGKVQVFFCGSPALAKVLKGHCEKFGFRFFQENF

Activity calls are given as the source filed them. Unless noted, no rule for the calls is given here.

Chain of NADPH oxidase 2 (Homo sapiens) (P04839 whole entry, looked up): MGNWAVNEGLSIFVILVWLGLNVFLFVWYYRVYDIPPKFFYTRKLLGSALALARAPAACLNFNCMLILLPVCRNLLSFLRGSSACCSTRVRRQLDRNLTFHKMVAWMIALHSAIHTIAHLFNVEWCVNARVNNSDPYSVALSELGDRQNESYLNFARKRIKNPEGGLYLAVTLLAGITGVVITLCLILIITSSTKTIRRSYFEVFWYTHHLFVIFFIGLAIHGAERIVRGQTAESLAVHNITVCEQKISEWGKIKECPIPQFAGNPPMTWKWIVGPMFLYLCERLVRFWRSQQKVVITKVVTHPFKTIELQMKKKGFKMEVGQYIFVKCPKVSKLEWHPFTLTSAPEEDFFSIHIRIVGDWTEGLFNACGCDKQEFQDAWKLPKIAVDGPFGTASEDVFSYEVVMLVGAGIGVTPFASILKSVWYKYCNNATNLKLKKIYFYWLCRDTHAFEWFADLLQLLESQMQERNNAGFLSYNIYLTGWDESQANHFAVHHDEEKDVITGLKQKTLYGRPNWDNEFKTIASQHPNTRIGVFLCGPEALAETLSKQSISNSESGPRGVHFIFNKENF
Chain of Streptavidin (Streptomyces avidinii) (P22629 whole entry, looked up): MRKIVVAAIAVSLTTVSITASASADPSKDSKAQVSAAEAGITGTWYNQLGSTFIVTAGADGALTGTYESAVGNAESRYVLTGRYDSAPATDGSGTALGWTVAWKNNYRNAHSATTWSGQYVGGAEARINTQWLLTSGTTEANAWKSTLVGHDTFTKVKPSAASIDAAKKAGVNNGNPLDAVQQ

`CCCCCCc1nc(CCCc2cc3c(c(CCCCCC)n2)[Si](C(C)C)(C(C)C)O[C@H]3c2ccccc2)cc2c1[Si](C(C)C)(C(C)C)O[C@H]2c1ccccc1`: the composite z-score is -0.0661 in assay [1]; 0.0479 in assay [6]; -0.0972 in [7]; -0.285 with Torsin-1A (Homo sapiens) [8]; -0.0949 with Torsin-1A (Homo sapiens) [9]; 0.406 in assay [10]. Also, the composite z-score in assay [12] is -0.244. For the same compound, the z-score was -0.636 (inactive) in assay [2]; 0.182 (inactive) in assay [3]; -0.0106 (inactive) in assay [4]; -0.222 (inactive) in assay [5]; -1.58 (inactive) in [11]; 0.963 (inactive) in assay [13]. For the same compound, the z-score was 0.165 (inactive) in assay [14]; 0.97 (inactive) in assay [15]; 0.0888 (inactive) in assay [16]; -0.415 in assay [17]; -4.87 (inactive) in assay [18]; 0.859 (inactive) in [19]. The z-score in assay [20] is -1.07.

Regarding `COc1ccc(O[C@@H]2[C@H](O)CO[C@H]2C=CC#Cc2ccccc2)cc1`, the composite z-score is -0.02 in [1]; -0.31 in [6]; -0.0762 in assay [7]; 0.23 with Torsin-1A (Homo sapiens) [8]; 0.286 in the assay with Torsin-1A (Homo sapiens) [9]; 0.332 in assay [10]. Besides, the composite z-score in [12] was -0.147. Besides, the z-score in assay [2] was 0.163 (inactive); in [3], 0.995 (inactive); in assay [4] it was 0.201 (inactive); in [5] it was 0.415 (inactive); in assay [11] it was -0.939 (inactive); in [13], 2.74 (inactive). The z-score is 0.488 (inactive) in [14]; 0.356 (inactive) in assay [15]; 0.0508 (inactive) in assay [16]; -0.367 in [17]; 0.0749 (inactive) in assay [18]; 1.23 (inactive) in assay [19]. The compound further returned a z-score in assay [20] of 1.46.

With `CCOC(=O)C[C@H]1[C@H](OC(=O)c2ccc(C(=O)c3ccccc3)cc2)[C@@H](NC(=O)c2ccc(-c3ccccc3)cc2)c2cc(OCCCO)ccc2N1C(=O)c1ccc2ccccc2n1`, the composite z-score in assay [1] is 0.599; in assay [6], 1.44; in [7] it was -0.102; in the assay with Torsin-1A (Homo sapiens) [8], 0.274; with Torsin-1A (Homo sapiens) [9] it was 0.408; in assay [10] it was 1.11. Moreover, in assay [12], the composite z-score is -0.118. For the same compound, the z-score in [2] is -0.0434 (inactive); in assay [3], -1.22 (inactive); in assay [4], -0.738 (inactive); in [5], -0.286 (inactive); in assay [11], 2.25 (inactive); in assay [13], 5.21 (inactive). Also, the z-score in assay [14] was 0.485 (inactive); in [15], 0.464 (inactive); in assay [16], 0.407 (inactive); in assay [17] it was 0.756; in assay [18], -1.46 (inactive); in [19], 0.424 (inactive). Also, the z-score in assay [20] was 0.216.

Consider `CCOC(=O)[C@H](Cc1ccccc1)NC(=O)CCC1CC(OC(=O)NCc2ccc3c(c2)OCO3)CC2(CCCC(COC(=O)NCc3cccc(C(F)(F)F)c3)O2)O1` (stereo not given in full), for which the composite z-score is -0.0271 in [1]; 0.0284 in [6]; 0.0448 in assay [7]; 0.0337 with Torsin-1A (Homo sapiens) [8]; 0.134 in the assay with Torsin-1A (Homo sapiens) [9]; 1.17 in [10]. In addition, in assay [12], the composite z-score was 0.138. For the same compound, the z-score in [2] was -2.72 (inactive); in assay [3], -0.518 (inactive); in [4], -0.618 (inactive); in assay [5], -0.0205 (inactive); in assay [11], -0.667 (inactive); in assay [13], -0.272 (inactive). Moreover, the z-score in [14] is -1.05 (inactive); in [15], -0.106 (inactive); in assay [16], -1.37 (inactive); in assay [17], 2.74; in assay [18] it was -0.661 (inactive); in assay [19] it was -1.35 (inactive). Moreover, the z-score in assay [20] is -0.999.
